Experimental data from PubChem BioAssay (NCATS).
Records with an inconclusive call do not appear. The source made the active and inactive calls. Calls follow the shape of the dose curve; as a rule, active = well fitted curve in the direction sought with a large enough effect; inconclusive = small, poorly fitted or top-dose-only effect, or another doubt; inactive = no such curve, though single readings can be large; an effect the other way counts as inactive or inconclusive.

Assays:
[1] = Cell Viability - LYMP2-001 (AID 921); also: series mostly up to about 92 µM; nearly all actives have a fitted effect of over 70% in size
In short: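 Cellular ATP loss read by luciferase luminescence after 24 h compound exposure at 37 C in complete medium. LYMP2-001 lymphoblastoid cells, 2500/well; qHTS concentration-response data fitted with Hill equation for AC50.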

[2] = MultiTox-Fluor Cytotoxicity Assay - LYMP1-001 - Live Cells (AID 947)
[3] = Cell Viability - LYMP1-002 - Assay at 16 hr (AID 948)
In short: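 ATP luminescence (CellTiter-Glo) was measured after 16 hr compound exposure at 37 C of 2500 lymphoblastoid LYMP1-002 cells per well. Concentration-response curves were fitted with the Hill equation to give AC50.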

[4] = MultiTox-Fluor Cytotoxicity Assay - LYMP1-002 - Live Cells (AID 955);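 also: cells exposed to compound for 16 hours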
In short: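 Cytotoxicity in the human lymphoblastoid line LYMP1-002 is measured as loss of live-cell protease activity after 16 h treatment in complete culture medium. AC50 is derived from Hill-equation fits of qHTS concentration-response data.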

[5] = MultiTox-Fluor Cytotoxicity Assay - LYMP1-002 - Dead Cells (AID 960); also: nearly all actives have a fitted effect of over 60% in size
In short: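 Acute cytotoxicity in a human lymphoblastoid line is scored as rising dead-cell protease signal after 16 hr exposure at 37 C, measured fluorometrically (485/520).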

[6] = MultiTox-Fluor Cytotoxicity Assay - LYMP1-003 - Dead Cells (AID 961); also: nearly all actives have a fitted effect of over 70% in size
In short: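 Dead-cell protease release, detected as bis-AAF-R110 fluorescence at 485/520 nm, was measured in LYMP1-003 cells after 16 h compound treatment at 37 C. AC50 values came from Hill-modeled qHTS curves normalized to DMSO (0%) and 15 uM tetraoctylammonium bromide (100%).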

[7] = MultiTox-Fluor Cytotoxicity Assay - LYMP1-003 - Live Cells (AID 962);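 also: cells exposed to compound for 16 hours at 37 °C; cytotoxic hits lower the live-cell protease signal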
In short: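 Cells plated at 2500 per well and incubated 5 hr; compounds added and incubated 16 hr at 37 C; MultiTox-Fluor reagent added for 60 min at room temperature; fluorescence of liberated AFC measured at 405/510 nm.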

[8] = Cell Viability - LYMP1-003 - Assay at 24 hr (AID 963)
In short: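 Acute toxicity in LYMP1-003 lymphoblastoid cells: 24 hr compound treatment at 37 C, ATP measured with CellTiter-Glo after 30 min at room temperature. AC50 derived by fitting the Hill equation to qHTS titrations.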

[9] = Cell Viability - LYMP1-003 - Assay at 40 hr (AID 964); also: series mostly up to about 92 µM; nearly all actives have a fitted effect of over 60% in size
In short: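 This qHTS cytotoxicity screen treats human lymphoblastoid cells (LYMP1-003) with compounds for 40 hr and quantifies cellular ATP via luciferase luminescence.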

[10] = Cell Viability - LYMP2-003 (AID 965);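 also: cells exposed to compounds for 24 h before reading; nearly all actives have a fitted effect of over 50% in size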
In short: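 CellTiter-Glo luminescence quantified ATP loss after 24 h compound treatment of LYMP2-003 lymphoblastoid cells at 37 C. Titration series were fitted with the standard Hill equation to give AC50.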

[11] = Cell Viability - LYMP2-004 (AID 966); also: nearly all actives have a fitted effect of over 65% in size
In short: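 Acute toxicity is scored as a concentration-dependent drop in intracellular ATP, quantified by luciferase luminescence, in human lymphoblastoid cells exposed to compound for 24 hr. AC50 derives from Hill-equation modelling.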

[12] = Cell Viability - LYMP2-005 (AID 967); also: series mostly up to about 92 µM
In short: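 LYMP2-005 human lymphoblastoid cells (2500/well) were treated with compounds for 24 h at 37 C. Intracellular ATP was then measured by CellTiter-Glo luminescence after 30 min at room temperature. AC50 values came from Hill-equation fits of qHTS concentration-response data.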

[13] = Cell Viability - LYMP2-009 (AID 968); also: series mostly up to about 92 µM; nearly all actives have a fitted effect of over 55% in size
[14] = Cell Viability - LYMP2-011 (AID 969); also: nearly all actives have a fitted effect of over 60% in size
In short: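 Acute toxicity is scored as a concentration-dependent drop in intracellular ATP of a human lymphoblastoid line after 24 hr treatment. Values are AC50s modeled with the Hill equation.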

[15] = Cell Viability - LYMP2-013 (AID 970); also: series mostly up to about 92 µM; nearly all actives have a fitted effect of over 55% in size
In short: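 Acute toxicity was measured in human lymphoblastoid cells (2500/well) exposed to compound titrations for 24 hr, with ATP luminescence (CellTiter-Glo) as read-out and AC50 fitted by Hill equation.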

[16] = Confirmation and Secondary Assay for Modulators of Hemoglobin Beta Chain Splicing at IVS2 705 locus (AID 930);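 also: HeLa cells stably expressing the EGFP-705 splicing reporter; GFP fluorescence per well restored by corrected splicing of the IVS2-705 intron in EGFP; series mostly up to about 46 µM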
In short: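 First, HeLa EGFP-705 cells are seeded at 500/well in Optimem with 2% FCS and left overnight. Next, compound or DMSO is added for 2 days. Finally wells are laser-scanned and total peak GFP intensity scored.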

Measured: Potency

C/C=C/C=C/C(=O)O
not listed: [16]
inactive: all other assays above

O=P(O)(O)O
not listed: [12] | [16]
inactive: all other assays above

[O-][N+](=Nc1ccccc1)c1ccccc1
not listed: [10] | [16]
inactive: all other assays above

NC(N)=O
inactive: all assays above

OCc1ccccc1
not listed: [16]
inactive: all other assays above

COC(=O)c1ccccc1O
not listed: [16]
inactive: all other assays above

CC[C@H]1OC(=O)[C@H](C)[C@@H](O[C@H]2C[C@@](C)(OC)[C@@H](O)[C@H](C)O2)[C@H](C)[C@@H](O[C@@H]2O[C@H](C)C[C@H](N(C)C)[C@H]2O)[C@](C)(O)C[C@@H](C)CN(C)[C@H](C)[C@@H](O)[C@]1(C)O
not listed: [16]
inactive: all other assays above

OCl
not listed: [16]
inactive: all other assays above

CC(C)O
not listed: [16]
inactive: all other assays above

CC1=CCC2CC1C2(C)C (configuration not stated)
not listed: [16]
inactive: all other assays above

Cc1ccc(S(=O)(=O)O)cc1C
not listed: [16]
inactive: all other assays above

Oc1ccc(/C=C/c2cc(O)cc(O)c2)cc1
not listed: [9] | [12] | [16]
inactive: all other assays above

OC[C@H]1O[C@@H]2O[C@H]3[C@H](O)[C@@H](O)[C@@H](O[C@H]4[C@H](O)[C@@H](O)[C@@H](O[C@H]5[C@H](O)[C@@H](O)[C@@H](O[C@H]6[C@H](O)[C@@H](O)[C@@H](O[C@H]7[C@H](O)[C@@H](O)[C@@H](O[C@H]1[C@H](O)[C@H]2O)O[C@@H]7CO)O[C@@H]6CO)O[C@@H]5CO)O[C@@H]4CO)O[C@@H]3CO
not listed: [16]
inactive: all other assays above

CC1=CC(=O)NS(=O)(=O)O1
not listed: [12] | [16]
inactive: all other assays above

Cc1ncc[nH]1
not listed: [16]
inactive: all other assays above

CCCCC
not listed: [16]
inactive: all other assays above

Oc1cccc(O)c1O
not listed: [9] | [10] | [11] | [13] | [16]
inactive: all other assays above

C[C@H](CCC(=O)O)[C@H]1CC[C@H]2[C@@H]3[C@H](O)C[C@@H]4C[C@H](O)CC[C@]4(C)[C@H]3C[C@H](O)[C@]12C
not listed: [16]
inactive: all other assays above

CO
not listed: [16]
inactive: all other assays above
